Assay results from PubChem BioAssay.
Results filed as inconclusive are left out. Calls of active or inactive are those of the source.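 The calls were made as follows, unless noted: active = binding below the plate cutoff, the plate median minus 3 SD, with a reading above zero; inconclusive = below the plate cutoff but reading exactly zero; inactive = the rest.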

Tests used:
[1] = yeast TOR pathway RPL19A-GFP modulators, primary screen, cell-based, S. cerevisiae, multiplex flow cytometry (AID 1862; in the data active = percent of DMSO control GFP below about 86%;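 also: lower values mimic rapamycin by blocking the RPL19A rise seen in DMSO cells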); details: S. cerevisiae RPL19A-GFP strain, flow cytometry fluorescence, 3 h; at 10 µM; stronger effect = lower value
[2] = modulators of MEP2-GFP levels in yeast, primary screen, S. cerevisiae, multiplex flow cytometry (AID 1867;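 active = GFP response, as percent of the DMSO control, above the screen-wide mean plus 3 SD, about 139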;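 also: median GFP channel fluorescence of barcode-gated MEP2-GFP cells measured by flow cytometry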); details: S. cerevisiae MEP2-GFP strain, 3 h, at 10 µM, stronger effect = higher value, 100% means same as DMSO wells
[3] = modulators of CIT2-GFP expression in yeast, primary screen, S. cerevisiae, GFP fusion, multiplex flow cytometry (AID 1870;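 active = percent response above a set limit, the screen-wide mean plus 3 SD, cut at about 130% in these data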;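 also: barcoded CIT2-GFP strain pooled with four other GFP strains with rapamycin as positive control; median GFP fluorescence per well over plate mean of DMSO wells so 100% = DMSO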); details: 3 h, at 10 µM, stronger effect = higher value
[4] = modulators of LAP4-GFP expression in yeast, primary screen, S. cerevisiae, multiplex flow cytometry (AID 1873;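 active = GFP signal, as percent of the solvent control, above the screen mean plus 3 SD, about 149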); details: 3 h, at 10 µM, stronger effect = higher value
[5] = modulators of AGP1-GFP expression in yeast TOR pathway, primary screen, cell-based, multiplex flow cytometry, S. cerevisiae (AID 1887;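 active = GFP signal above the screen-wide mean plus 3 SD, that is over about 124.5% of the solvent control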;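 also: AGP1-GFP fusion strain of S. cerevisiae within a five-strain barcoded multiplex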); details: 3 h, at 10 µM, stronger effect = higher value
[6] = inhibitors of CD8+ T cell-vesicle binding, pilot screen, LFA-1/ICAM-1 modulator project, MLPCN validation set, flow cytometry (AID 2523;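 active = response below a set limit, under 55% cells CD8-positive and vesicle-bound, and CD8 cells' 90th-percentile brightness under 279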;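 as to vesicle binding response: mean PE anti-B7-1 fluorescence of CD8+ cells relative to row control; 100% = QL9-loaded vesicles with DMSO vehicle in the same plate row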); details: 2C mouse CD8+ T cells, at 7 µM, stronger effect = lower value; double positive events: measured here: CD8+/vesicle+ event percentage
[7] = biological target: Integrin beta-1 (Homo sapiens) + Integrin alpha-4 (Homo sapiens) (UniProt P13612+P05556); assay: inhibition of HUTS-21 binding to VLA-4, pilot screen, VLA-4 allosteric modulator project, U937 cells, HUTS-21 mAb, flow cytometry, validation set (AID 2674;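 active = inhibition above 50%, about 3 SD of the validation set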;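 also: antibody binding induced by the VLA-4 ligand LDV present at three times its Kd; 0% = LDV ligand with antibody and no compound and 100% = antibody without LDV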); details: HUTS-21 LIBS mAb binding, at 6.7 µM, stronger effect = higher value, binding induced by LDV ligand
Integrin beta-1 (Homo sapiens) + Integrin alpha-4 (Homo sapiens), sequence (P05556 whole entry, looked up): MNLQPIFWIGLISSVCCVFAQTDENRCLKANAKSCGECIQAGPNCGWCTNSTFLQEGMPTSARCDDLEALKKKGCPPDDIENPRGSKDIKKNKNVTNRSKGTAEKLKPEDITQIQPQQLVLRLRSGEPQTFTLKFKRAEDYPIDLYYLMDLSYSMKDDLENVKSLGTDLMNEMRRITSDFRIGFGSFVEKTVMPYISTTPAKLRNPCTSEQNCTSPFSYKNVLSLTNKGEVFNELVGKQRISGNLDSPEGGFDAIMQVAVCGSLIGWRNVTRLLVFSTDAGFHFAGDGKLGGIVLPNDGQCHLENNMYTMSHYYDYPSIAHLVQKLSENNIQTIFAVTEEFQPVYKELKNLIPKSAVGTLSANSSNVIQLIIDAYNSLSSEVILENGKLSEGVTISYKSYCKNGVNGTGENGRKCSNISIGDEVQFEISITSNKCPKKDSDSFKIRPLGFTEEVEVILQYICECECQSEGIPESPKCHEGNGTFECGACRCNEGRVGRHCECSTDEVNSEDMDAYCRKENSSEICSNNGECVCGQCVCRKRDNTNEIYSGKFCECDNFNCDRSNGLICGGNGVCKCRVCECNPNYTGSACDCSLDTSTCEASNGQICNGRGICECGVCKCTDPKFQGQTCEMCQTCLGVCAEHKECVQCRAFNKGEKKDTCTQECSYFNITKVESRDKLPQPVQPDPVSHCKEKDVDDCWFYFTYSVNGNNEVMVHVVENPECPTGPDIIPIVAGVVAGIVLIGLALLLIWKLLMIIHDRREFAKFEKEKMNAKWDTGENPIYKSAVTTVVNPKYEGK
Integrin beta-1 (Homo sapiens) + Integrin alpha-4 (Homo sapiens), sequence (P13612 whole entry, looked up): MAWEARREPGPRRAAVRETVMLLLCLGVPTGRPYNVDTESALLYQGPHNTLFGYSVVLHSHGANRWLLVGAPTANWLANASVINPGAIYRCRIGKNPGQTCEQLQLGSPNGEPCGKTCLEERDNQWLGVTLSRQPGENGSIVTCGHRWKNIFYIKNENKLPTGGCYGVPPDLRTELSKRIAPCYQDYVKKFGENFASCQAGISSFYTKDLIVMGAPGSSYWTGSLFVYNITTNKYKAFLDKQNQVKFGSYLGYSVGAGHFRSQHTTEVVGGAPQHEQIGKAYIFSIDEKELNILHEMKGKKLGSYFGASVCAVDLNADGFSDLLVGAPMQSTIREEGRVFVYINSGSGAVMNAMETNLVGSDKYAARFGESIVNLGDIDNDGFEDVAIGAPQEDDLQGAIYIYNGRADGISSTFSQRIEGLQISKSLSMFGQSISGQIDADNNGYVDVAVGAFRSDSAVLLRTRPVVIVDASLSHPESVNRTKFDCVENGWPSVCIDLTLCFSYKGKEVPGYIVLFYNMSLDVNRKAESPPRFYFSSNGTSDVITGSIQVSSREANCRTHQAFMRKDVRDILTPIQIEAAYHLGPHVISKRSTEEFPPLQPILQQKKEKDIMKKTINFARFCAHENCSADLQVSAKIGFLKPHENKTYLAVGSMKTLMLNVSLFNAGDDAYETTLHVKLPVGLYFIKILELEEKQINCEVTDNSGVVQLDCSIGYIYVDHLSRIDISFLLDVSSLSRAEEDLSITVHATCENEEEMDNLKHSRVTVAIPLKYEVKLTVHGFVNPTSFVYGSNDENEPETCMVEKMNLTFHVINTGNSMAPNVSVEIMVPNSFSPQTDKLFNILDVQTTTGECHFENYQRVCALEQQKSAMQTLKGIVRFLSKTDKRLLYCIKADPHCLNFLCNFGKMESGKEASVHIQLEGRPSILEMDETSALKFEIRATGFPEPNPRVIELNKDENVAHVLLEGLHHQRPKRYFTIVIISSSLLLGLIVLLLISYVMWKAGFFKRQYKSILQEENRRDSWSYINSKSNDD

[8] = superoxide lowering in aged yeast cells, pilot screen, validation compound set (AID 2706;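 active = superoxide response below 65% of plate, a cut near 3 SD across the whole screen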;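 also: yeast exposed to compound for one week at 30 degrees C before staining; 100% = mean of all compound wells on the same plate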); details: S. cerevisiae aging, superoxide DHE fluorescence; at 10 µM; stronger effect = lower value
[9] = biological target: Beta-adrenergic receptor kinase 1 (Homo sapiens) (UniProt P25098); assay: GRK2 binders displacing RNA aptamer, biochemical, validation, human GRK2, bead flow cytometry (AID 488806;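 active = aptamer binding inhibition above 30%, about 3 SD of noise from non-fluorescent compounds; inactive = inhibition at or below 30%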); details: bead-bound GRK2, FAM-aptamer displacement, at 10 µM, stronger effect = higher value
Beta-adrenergic receptor kinase 1 (Homo sapiens), sequence (P25098 whole entry, looked up): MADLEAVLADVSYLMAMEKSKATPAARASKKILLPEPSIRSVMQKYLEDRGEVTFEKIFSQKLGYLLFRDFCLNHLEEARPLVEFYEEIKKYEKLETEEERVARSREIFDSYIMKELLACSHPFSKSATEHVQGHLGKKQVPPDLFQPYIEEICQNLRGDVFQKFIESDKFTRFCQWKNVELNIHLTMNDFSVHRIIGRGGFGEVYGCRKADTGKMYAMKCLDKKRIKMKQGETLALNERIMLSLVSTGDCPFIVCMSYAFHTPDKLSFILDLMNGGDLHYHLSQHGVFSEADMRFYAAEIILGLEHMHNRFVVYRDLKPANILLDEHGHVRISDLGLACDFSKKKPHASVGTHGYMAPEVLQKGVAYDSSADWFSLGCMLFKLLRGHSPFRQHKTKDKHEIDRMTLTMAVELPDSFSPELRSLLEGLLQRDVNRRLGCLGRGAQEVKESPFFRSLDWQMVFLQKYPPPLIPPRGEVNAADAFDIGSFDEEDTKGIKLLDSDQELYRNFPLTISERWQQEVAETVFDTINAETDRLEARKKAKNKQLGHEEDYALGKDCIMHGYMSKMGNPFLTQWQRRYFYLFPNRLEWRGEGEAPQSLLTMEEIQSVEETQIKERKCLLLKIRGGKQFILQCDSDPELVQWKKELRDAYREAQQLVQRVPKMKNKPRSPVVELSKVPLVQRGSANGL

[10] = biological target: Beta-2 adrenergic receptor (Homo sapiens) (UniProt P07550); assay: beta2AR agonists driving receptor internalization, pilot screen, cell-based, FAP fluorogen, flow cytometry, validation set (AID 504459;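 active = percent response above 42, roughly 3 SD of non-fluorescent test compounds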;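 also: agonist-driven loss of surface beta2AR via internalization measured by FAP dye flow cytometry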); details: Am2.2-beta2AR cells, FAP surface receptor flow cytometry; at 10 µM; stronger effect = higher value
Beta-2 adrenergic receptor (Homo sapiens), sequence (P07550 whole entry, looked up): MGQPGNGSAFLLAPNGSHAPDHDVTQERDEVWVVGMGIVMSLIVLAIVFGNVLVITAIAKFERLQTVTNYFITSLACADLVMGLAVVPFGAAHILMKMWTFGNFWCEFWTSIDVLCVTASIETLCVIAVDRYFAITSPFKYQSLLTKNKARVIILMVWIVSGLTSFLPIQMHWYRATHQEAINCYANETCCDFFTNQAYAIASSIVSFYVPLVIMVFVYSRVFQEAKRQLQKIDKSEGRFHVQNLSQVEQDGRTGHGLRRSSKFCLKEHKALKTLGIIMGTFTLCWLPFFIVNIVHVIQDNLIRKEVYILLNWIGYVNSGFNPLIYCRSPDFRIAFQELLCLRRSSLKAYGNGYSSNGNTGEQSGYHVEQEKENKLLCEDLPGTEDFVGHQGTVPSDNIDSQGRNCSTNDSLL

[11] = biological target: AP-2 complex subunit beta (Homo sapiens) (UniProt P63010); assay: inhibitors of arrestin peptide binding to AP2, pilot screen, biochemical, validation set, GST-AP2 beads, flow cytometry (AID 504541;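 active = inhibition above 54%, about 3 SD of non-fluorescent compounds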;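 also: AP2 carries R879A mutation and is captured from E. coli lysate; bead-bound FITC arrestin peptide fluorescence measuring arrestin peptide binding to AP2; 0% = DMSO wells and 100% = excess unlabeled arrestin peptide control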); details: FITC arrestin peptide, at 10 µM, stronger effect = higher value, AP2 beta2 appendage fragment, R879A mutant
AP-2 complex subunit beta (Homo sapiens), sequence (P63010 whole entry, looked up, the tested form may be a part, one chain of several): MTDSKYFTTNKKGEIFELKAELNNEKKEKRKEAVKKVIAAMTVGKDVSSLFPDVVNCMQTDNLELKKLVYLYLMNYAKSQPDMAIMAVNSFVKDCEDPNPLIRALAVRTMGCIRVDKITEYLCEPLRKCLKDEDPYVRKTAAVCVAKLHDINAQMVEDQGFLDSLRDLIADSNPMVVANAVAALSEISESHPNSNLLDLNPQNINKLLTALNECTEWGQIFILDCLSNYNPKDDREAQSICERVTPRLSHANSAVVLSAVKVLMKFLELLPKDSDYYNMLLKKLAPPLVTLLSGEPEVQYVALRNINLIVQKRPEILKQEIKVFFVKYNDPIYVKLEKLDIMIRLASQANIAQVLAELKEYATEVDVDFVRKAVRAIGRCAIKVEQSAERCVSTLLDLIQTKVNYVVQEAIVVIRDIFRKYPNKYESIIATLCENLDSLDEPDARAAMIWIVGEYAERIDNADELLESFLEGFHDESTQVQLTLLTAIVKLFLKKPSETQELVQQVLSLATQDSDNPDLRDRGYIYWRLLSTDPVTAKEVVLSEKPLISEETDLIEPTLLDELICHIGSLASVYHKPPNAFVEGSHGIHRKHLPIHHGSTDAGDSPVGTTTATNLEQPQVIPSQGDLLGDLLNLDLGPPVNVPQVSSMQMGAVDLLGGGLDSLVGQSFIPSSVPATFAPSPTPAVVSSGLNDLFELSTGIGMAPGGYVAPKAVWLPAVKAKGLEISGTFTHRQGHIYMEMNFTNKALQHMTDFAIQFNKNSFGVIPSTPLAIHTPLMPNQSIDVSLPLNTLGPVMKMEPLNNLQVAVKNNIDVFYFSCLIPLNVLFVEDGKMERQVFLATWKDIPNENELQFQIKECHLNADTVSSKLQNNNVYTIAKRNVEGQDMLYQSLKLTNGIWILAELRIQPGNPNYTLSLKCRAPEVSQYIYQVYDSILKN

[12] = yeast V-ATPase proton transport modulators, S. cerevisiae, pHLuorin, HTS validation (AID 504600; in the data active = response above about 15%;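 also: plate controls were DMSO for no effect and reference compound for full effect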); details: S. cerevisiae pHLuorin cytosolic pH, at 10 µM, stronger effect = higher value
[13] = test system: anti-desmoglein-3 scFv antibody binding to human DSG3; assay: inhibitors of anti-DSG3 scFv binding to DSG3, pilot screen, biochemical, validation compound set, bead-based, flow cytometry (AID 588368); details: Protein G beads, DSG3-Fc, scFv-GFP binding, at 10 µM, stronger effect = lower value;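 also: signal is the median channel fluorescence of bead-bound GFP antibody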
[14] = inhibitors of fungal efflux pumps CDR1, CDR2, MDR1, pilot screen, validation compound set, multiplex, phenotypic (AID 588506;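 active = efflux inhibition above 0.42, the validation set average plus 4 SD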;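 also: Nile Red retained in cells so higher fluorescence means more efflux inhibition; 0 = negative control wells and 1 = enniatin B 25 µM full block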); details: S. cerevisiae pump-expressing triplex, Nile Red efflux flow cytometry; at 10 µM; stronger effect = higher value; the pumps come from Candida albicans
[15] = biological target: ATP-binding cassette sub-family B member 6 (Homo sapiens) (UniProt Q9NP58); assay: ABCB6 transporter inhibitors, pilot screen, K562-ABCB6 cells, flow cytometry, validation set (AID 588550;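 active = inhibition above the screen-wide mean plus 3 SD, about 51%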;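 also: 0% = DMSO wells and 100% = benzethonium chloride 70 µM positive control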); details: K562-ABCB6 porphyrin accumulation, 1 h, at 10 µM, stronger effect = higher value
ATP-binding cassette sub-family B member 6 (Homo sapiens), sequence (Q9NP58 whole entry, looked up): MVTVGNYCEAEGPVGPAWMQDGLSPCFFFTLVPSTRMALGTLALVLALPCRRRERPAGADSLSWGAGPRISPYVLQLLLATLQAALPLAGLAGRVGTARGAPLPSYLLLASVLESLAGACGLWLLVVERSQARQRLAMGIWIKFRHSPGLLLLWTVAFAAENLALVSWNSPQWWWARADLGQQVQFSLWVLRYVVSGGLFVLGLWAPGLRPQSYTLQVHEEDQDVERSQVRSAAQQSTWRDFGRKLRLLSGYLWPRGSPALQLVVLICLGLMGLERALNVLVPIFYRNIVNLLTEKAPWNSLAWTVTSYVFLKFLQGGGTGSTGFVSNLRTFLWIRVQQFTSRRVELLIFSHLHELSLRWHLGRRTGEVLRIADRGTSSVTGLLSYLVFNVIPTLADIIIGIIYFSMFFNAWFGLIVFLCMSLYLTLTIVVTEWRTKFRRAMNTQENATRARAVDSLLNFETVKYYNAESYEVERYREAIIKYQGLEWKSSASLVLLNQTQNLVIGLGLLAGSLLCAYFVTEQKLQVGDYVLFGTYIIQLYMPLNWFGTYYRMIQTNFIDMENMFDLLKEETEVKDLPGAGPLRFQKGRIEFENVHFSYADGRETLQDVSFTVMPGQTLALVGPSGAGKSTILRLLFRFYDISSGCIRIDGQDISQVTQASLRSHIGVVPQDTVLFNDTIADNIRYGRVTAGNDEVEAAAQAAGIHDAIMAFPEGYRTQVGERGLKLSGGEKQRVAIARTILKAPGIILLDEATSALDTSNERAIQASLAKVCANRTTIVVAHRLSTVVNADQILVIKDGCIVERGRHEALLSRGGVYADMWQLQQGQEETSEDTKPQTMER

[16] = promoters of myeloid differentiation in arrested cells, primary screen, cell-based, GFP/MAC1 double positive, flow cytometry, validation set (AID 588685;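 active = differentiation response of at least 50%, scaled between solvent and reference control, from cells with both markers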;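 also: compound exposure lasts four days before antibody staining and flow analysis; 0% = DMSO wells and 100% = 5 µM fulvestrant positive control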); details: ER-HoxA9 marrow cells, stronger effect = higher value, normalized: vehicle 0, fulvestrant 100

CCN(CC)CCOC(=O)C(c1ccccc1)c1ccccc1
59.4%: double positive events [6]
active: inhibition [11] 59.1%
inactive: percent of DMSO control GFP [1] 102% | GFP response vs DMSO [2] 108% | percent response of DMSO control [3] 91.9% | GFP response vs DMSO [4] 90.1% | GFP response, % of DMSO [5] 95.6% | vesicle binding response [6] 91.8% | inhibition [7] -4.6% | superoxide response (% of plate) [8] 105% | aptamer binding inhibition [9] 3% | response [10] 2.02% | response [12] -3.97% | binding (% of control) [13] 99% | efflux inhibition (fraction of control) [14] 0.3 | inhibition [15] 6% | differentiation response [16] 37.4%

CC(=O)N[C@@H](CS)C(=O)O
64.2%: double positive events [6]
inactive: percent of DMSO control GFP [1] 101% | GFP response vs DMSO [2] 111% | percent response of DMSO control [3] 95.8% | GFP response vs DMSO [4] 131% | GFP response, % of DMSO [5] 101% | vesicle binding response [6] 159% | inhibition [7] -3.16% | superoxide response (% of plate) [8] 89.1% | aptamer binding inhibition [9] 5% | response [10] 7.69% | inhibition [11] -18.7% | response [12] 0.13% | binding (% of control) [13] 104% | efflux inhibition (fraction of control) [14] -0.03 | inhibition [15] 19% | differentiation response [16] 7.2%

COCC(C)NC(=O)c1ccc(CN2CCc3ccccc3C2)cc1 (stereo not drawn)
60.9%: double positive events [6]
inactive: percent of DMSO control GFP [1] 97.3% | GFP response vs DMSO [2] 108% | percent response of DMSO control [3] 103% | GFP response vs DMSO [4] 120% | GFP response, % of DMSO [5] 92.6% | vesicle binding response [6] 257% | inhibition [7] -12.7% | superoxide response (% of plate) [8] 103% | aptamer binding inhibition [9] -9% | response [10] -5.78% | inhibition [11] 53.4% | response [12] -6.18% | binding (% of control) [13] 195% | efflux inhibition (fraction of control) [14] -0.1 | inhibition [15] 2% | differentiation response [16] 16.8%

CC(C)(C)NCC(O)COc1cccc2c1C[C@H](O)[C@H](O)C2 (stereo partly drawn)
active: inhibition [11] 55.4%
62.6%: double positive events [6]
inactive: percent of DMSO control GFP [1] 104% | GFP response vs DMSO [2] 108% | percent response of DMSO control [3] 98.9% | GFP response vs DMSO [4] 88.1% | GFP response, % of DMSO [5] 98.1% | vesicle binding response [6] 1270% | inhibition [7] -16% | superoxide response (% of plate) [8] 104% | aptamer binding inhibition [9] 3% | response [10] 0.85% | response [12] -3.23% | binding (% of control) [13] 99.2% | efflux inhibition (fraction of control) [14] 0.05 | inhibition [15] 17% | differentiation response [16] 14.9%

COc1ccc(/C=C/C(=O)c2cc3cccc(OC)c3oc2=O)cc1
57.4%: double positive events [6]
inactive: percent of DMSO control GFP [1] 103% | GFP response vs DMSO [2] 106% | percent response of DMSO control [3] 103% | GFP response vs DMSO [4] 106% | GFP response, % of DMSO [5] 95.7% | vesicle binding response [6] 172% | inhibition [7] -11.8% | superoxide response (% of plate) [8] 107% | aptamer binding inhibition [9] 0% | response [10] 7.46% | inhibition [11] 4.15% | response [12] 1.33% | binding (% of control) [13] 96% | efflux inhibition (fraction of control) [14] 0.03 | inhibition [15] -11% | differentiation response [16] 2.74%

Cc1cc(C)nc(NS(=O)(=O)c2ccc(N)cc2)n1
65.7%: double positive events [6]
inactive: percent of DMSO control GFP [1] 108% | GFP response vs DMSO [2] 98.3% | percent response of DMSO control [3] 116% | GFP response vs DMSO [4] 90.1% | GFP response, % of DMSO [5] 104% | vesicle binding response [6] 216% | inhibition [7] -5.64% | superoxide response (% of plate) [8] 95.6% | aptamer binding inhibition [9] 1% | response [10] -4.61% | inhibition [11] -9.4% | response [12] -1.72% | binding (% of control) [13] 90.1% | efflux inhibition (fraction of control) [14] 0.11 | inhibition [15] -1% | differentiation response [16] 6.11%

COc1ccc(CNCCC(c2ccc(F)cc2)c2ccc(OC(C)C)cc2)cc1OC (stereo not drawn)
active: inhibition [7] 64.5%
66.1%: double positive events [6]
inactive: percent of DMSO control GFP [1] 97.9% | GFP response vs DMSO [2] 105% | percent response of DMSO control [3] 105% | GFP response vs DMSO [4] 119% | GFP response, % of DMSO [5] 110% | vesicle binding response [6] 227% | superoxide response (% of plate) [8] 91.3% | aptamer binding inhibition [9] -14% | response [10] 24.3% | inhibition [11] 38.1% | response [12] 0.54% | binding (% of control) [13] 113% | efflux inhibition (fraction of control) [14] -0.04 | inhibition [15] -1% | differentiation response [16] 2.89%

O=C1C(=O)c2ccccc2C(O)=C1c1ccccc1F
inactive: percent of DMSO control GFP [1] 111% | GFP response vs DMSO [2] 99.9% | percent response of DMSO control [3] 71.2% | GFP response vs DMSO [4] 109% | GFP response, % of DMSO [5] 85% | inhibition [7] -11.8% | superoxide response (% of plate) [8] 175% | aptamer binding inhibition [9] 6% | response [10] 4.63% | inhibition [11] 5.16% | response [12] 0.28% | binding (% of control) [13] 99% | inhibition [15] 5% | differentiation response [16] 14.1%
active: vesicle binding response [6] 15.9% | efflux inhibition (fraction of control) [14] 0.46
54.9%: double positive events [6]

C=CCNc1nc2c(c(=O)n(C)c(=O)n2C)n1CC(=C)C
inactive: percent of DMSO control GFP [1] 101% | GFP response vs DMSO [2] 101% | percent response of DMSO control [3] 101% | GFP response vs DMSO [4] 91.6% | GFP response, % of DMSO [5] 103% | vesicle binding response [6] 176% | inhibition [7] -16.1% | superoxide response (% of plate) [8] 103% | aptamer binding inhibition [9] 3% | response [10] -5.19% | inhibition [11] 8.24% | response [12] -4.28% | binding (% of control) [13] 104% | efflux inhibition (fraction of control) [14] -0.38 | inhibition [15] 3% | differentiation response [16] -1.88%
63.3%: double positive events [6]
